The list is not random: actives were taken first. Their share in the collection is about 10%.
PLK1 PBD block: blocks phosphopeptide binding to human PLK1 polo-box domain | P53350 | Plk1 PBD binding of FITC phosphopeptide, fluorescence polarization | Potency, µM, inactives show max response, negative = inhibition, usual class: inhibitors | 360,000 compounds, 2.8% hits; also: potency is read from the fitted curve at half-maximal effect; series mostly up to about 57 µM; nearly all actives have a fitted effect of over 65% in size
G9a block: blocks human histone lysine methyltransferase G9a | Q96KQ7 | G9a H3K9 monomethylation, AlphaScreen, 2 h | Potency, µM (highest dose often 102 µM), without a hit: at the highest dose activity, negative = inhibition, usual class: inhibitors | 350,000 compounds, 8.8% hits; also: potency is read from the fitted curve at half-maximal effect; nearly all actives have a fitted effect of over 75% in size
Target sequence (Q96KQ7 913-1193 limits assumed): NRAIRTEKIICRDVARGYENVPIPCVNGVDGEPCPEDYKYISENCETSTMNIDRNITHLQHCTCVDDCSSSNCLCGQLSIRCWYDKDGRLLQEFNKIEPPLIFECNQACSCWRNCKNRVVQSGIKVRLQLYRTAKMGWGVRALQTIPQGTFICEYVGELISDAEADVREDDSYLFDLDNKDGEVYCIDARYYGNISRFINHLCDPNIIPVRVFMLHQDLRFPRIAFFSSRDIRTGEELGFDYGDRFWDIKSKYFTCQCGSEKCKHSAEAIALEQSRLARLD
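Enzyme 20 nM + cpd, 15 min RT; add b-H3K9 pep 500 nM / SAM 20 uM; 2 h RT; anti-H3K9me1 Ab 0.5 ug/mL + SA donor / anti-rabbit acceptor beads 20 ug/mL each, 10 min; AlphaScreen read.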
CCT chaperon mod: modulators of cytosolic chaperonin (CCT/TRiC) activity; purified chaperonin ATPase assay, HTRF ADP detection, 30 min; activity change, % (concentration not given with the values), hits read low; 360,000 compounds, 0.3% hits; AID 651819; in the data active = activity change below about -30%
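We incubate TRiC, 40 or 20 nM final, with library compounds at 76 uM and 10 uM ATP for 30 min at 37 °C. ADP formed is detected with Transcreener HTRF reagents after 30 min at room temperature.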
Mm-Cpn inhibitor: blocks the Methanococcus maripaludis chaperonin Mm-Cpn. purified Mm-Cpn ATPase, ADP Transcreener TR-FRET. Potency, µM (series often up to 76.9 µM), for inactives: at the highest dose activity, negative = inhibition, actives largely listed as inhibitors. 330,000 compounds, 0.031% hits; also: potency is read from the fitted curve at half-maximal effect; nearly all actives have a fitted effect of over 80% in size
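25 nM Mm-CPN + cpd, 10 min 37°C; + 10 uM ATP, 30 min 37°C; buffer 30 mM Tris pH 7.4, 100 mM KCl, 5 mM MgCl2, 1 mM DTT; Transcreener ADP HTRF detection 30 min RT.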
Sfp inh: blocks B. subtilis Sfp PPTase activity; Potency, µM, for the others: largest response in the series, negative = inhibition, most hits filed as inhibitors; Biochemical Sfp PPTase activity, qHTS; 310,000 compounds, 3.5% hits; Q9F4F7; AID 1490;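 also: the enzyme is Sfp with the accession as filed and its product quenches rhodamine fluorescence; potency is read from the fitted curve at half-maximal effect; 0% = enzyme reaction without inhibitor and -100% = no enzyme wells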
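Sfp 15 nM + cpd, 15 min RT; start w/ rhodamine-CoA 5 uM, BHQ-2-YbbR 12.5 uM (final); 50 mM Hepes pH 7.6, 10 mM MgCl2, 0.01% NP-40, 0.01% BSA; read 525/598 nm at 0 and 30 min.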
VDR inhibitor: inhibitors of human vitamin D receptor | Potency, µM, for inactives: max response, negative = inhibition, actives largely listed as inhibitors | P11473 | 400,000 compounds, 0.93% hits | VDR-SRC2-3 peptide fluorescence polarization, 2 h; also: potency is read from the fitted curve at half-maximal effect
Target sequence (P11473 whole entry, looked up): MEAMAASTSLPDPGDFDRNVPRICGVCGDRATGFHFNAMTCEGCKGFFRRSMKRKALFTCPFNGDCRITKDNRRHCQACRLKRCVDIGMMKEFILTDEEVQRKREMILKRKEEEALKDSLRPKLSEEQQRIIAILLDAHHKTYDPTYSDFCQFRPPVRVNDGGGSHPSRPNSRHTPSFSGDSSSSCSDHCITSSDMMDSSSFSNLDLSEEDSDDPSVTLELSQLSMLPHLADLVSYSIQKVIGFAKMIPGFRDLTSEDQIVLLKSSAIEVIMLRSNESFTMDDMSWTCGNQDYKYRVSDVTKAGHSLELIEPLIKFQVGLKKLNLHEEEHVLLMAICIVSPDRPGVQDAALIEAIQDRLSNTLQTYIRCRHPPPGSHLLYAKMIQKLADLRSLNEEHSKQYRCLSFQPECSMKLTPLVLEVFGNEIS
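Fluorescence polarization assay measuring small-molecule disruption of VDR binding to the coregulator peptide SRC2-3. Compounds were pin-transferred (23 nl) into the reagent mix and incubated 2 h at room temperature before reading.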
An asterisk follows results filed as active; ? = inconclusive; · = no result given; [ ] = remark or other dose. Unless noted, calls follow the shape of the dose curve; as a rule, active = well fitted curve in the direction sought with a large enough effect; inconclusive = small, poorly fitted or top-dose-only effect, or another doubt; inactive = no such curve, though single readings can be large; an effect the other way counts as inactive or inconclusive. Unless noted, % is scaled to controls: 0 for no effect and ±100 for the full control effect.

SMILES	PLK1 PBD block	G9a block	CCT chaperon mod	Mm-Cpn inhibitor	Sfp inh	VDR inhibitor
Cc1nc2ccc(NS(=O)(=O)c3c(C)c(C)cc(C)c3C)cc2s1	?	14.1µM*	0.3	·	-26.5%	-12.3%
COc1cc(C(=O)CSc2nnc(-c3ccc(O)cc3)n2CC2CCCO2)ccc1NC(C)=O (configuration not stated)	-0.9%	-10.2%[59 µM]	-5.1	-0.3%	?	17.3%
CCOc1ccc(NC(=O)C(=O)NCC(c2cccnc2)N2CCc3ccccc32)cc1 (configuration not stated)	·	-9.6%[59 µM]	·	·	·	9.7%
Cc1cc(C)c2nc3sc(=Cc4ccc(-c5ccccc5C(=O)O)o4)c(=O)n3c2c1	?	·	1.6	·	·	·
CCOC(=O)c1ccc(NC(=O)Cn2nc3c4ccccc4n(Cc4cccc(F)c4)cc-3c2=O)cc1	·	6.9%[59 µM]	·	·	·	2.1%
CCCn1c(SCC(=O)N2CCCCC2)nnc1C(C)C	10.6µM*	·	1.8	1.9%	13.3%	79.4µM*
CCOc1cc(CNC(=O)c2ccc3c(c2)NC(=O)C2CCCCN32)cc(OCC)c1OCC (configuration not stated)	·	-1.6%[59 µM]	·	·	·	8.4%
C=CCn1cc(/C=N/Nc2nc3ccccc3[nH]2)c2ccccc21	-8.3%	50.1µM*	1.8	-0.3%	15.8µM*	-7.9%
Cc1ccccc1C(=O)NCC(c1cccnc1)N1CCc2ccccc21 (configuration not stated)	·	4.9%[59 µM]	·	·	·	5.9%
Cn1c(CN2CCN(CC#N)CC2)c(C#N)c2ccccc21	-12.6%	44.7µM*	-3.5	0.0%	-0.8%	-1.3%
Cc1nc(-c2cccc(C(F)(F)F)c2)sc1C(=O)O	-17.3%	56.2µM*	-0.6	-19.9%	12.6%	-5.0%
COC(=O)c1ccc(-c2ccc(/C=N/N3C(=O)C4C5C=CC(C6CC56)C4C3=O)o2)cc1 (configuration not stated)	-1.1%	7.94µM*	0.6	0.0%	-26.8%	-29.7%
CCN(CC)S(=O)(=O)c1cccc(-c2nnc(SCC(N)=O)n2C)c1	-5.9%	-7.3%[59 µM]	-1.2	-0.8%	14.2%	0.4%
CC1C(=O)NN=C1C(=O)N/N=C/c1ccco1 (configuration not stated)	26.7µM*	?	-3.3	-6.9%	-27.9%	-20.8%
CCN(CC)CCN(CC(=O)N(C1CCCCC1)C1CCCCC1)C(=O)c1ccco1	-8.2%	44.7µM*	2.6	-1.7%	-23.3%	-6.0%
CC(=O)N(C[C@@H](O)CO)c1c(I)c(C(=O)NC[C@@H](O)CO)c(I)c(C(=O)NC[C@@H](O)CO)c1I	·	13.9%[21.5 µM]	·	·	17.6%	1.7%
CCn1c(-c2cccnc2Cl)nc2cc(Cl)c(Cl)cc21	-6.4%	-32.2%[59 µM]	1.4	1.6%	-13.7%	-6.9%
Cc1cc(C)cc(NS(=O)(=O)c2ccc(NC(=S)NC(=O)c3ccc(Br)o3)cc2)c1	-13.3%	?	0.1	-13.1%	?	-4.3%
CCC(C)(C)NC(=O)c1cccc(NC(=O)C(C)C)c1	21.2µM*	·	-1.1	-6.2%	7.0%	-6.1%
NC(=O)CC(NC(=O)c1ccccc1)c1ccc(NCc2ccc(F)c(F)c2)c([N+](=O)[O-])c1 (configuration not stated)	-5.8%	70.8µM*	-0.5	-2.1%	11.6%	1.6%
CC(C)(C)c1cc[n+](/C(C(=S)Nc2ccccc2F)=C(/[O-])c2ccc3c(c2)OCCO3)cc1	-28.9%	?	-5.7	-3.7%	20µM*	-23.3%
Cc1oc(-c2ccc(C(=O)N(C)Cc3ccccc3)cc2)nc1CN1CCc2ccccc21	·	?	·	·	·	12.1%
CC1CCN(S(=O)(=O)c2ccc3[nH]ccc3c2)CC1	·	16.2%[59 µM]	·	·	·	1.3%
CC1(C)C2CCC(C2)C1(C)NC(=O)CNCC1CCCCC1 (configuration not stated)	-5.1%	5.62µM*	-4.7	-2.3%	-7.0%	17.3%
Cc1nn2c3c(cnc2c1-c1ccc(F)cc1)C(=O)CC(c1ccccc1)C3 (configuration not stated)	·	20.7%[59 µM]	·	·	·	-13.4%
SMILES	PLK1 PBD block	G9a block	CCT chaperon mod	Mm-Cpn inhibitor	Sfp inh	VDR inhibitor
C=CCN1C(=O)c2ccccc2C1(O)Cc1ccccc1 (configuration not stated)	-10.7%	-1.1%	-18.7	1.7%	2.2%	-0.1%
CCN(C(=S)NC(=O)Cc1ccc(OC)cc1)c1ccccc1	?	·	-1.4	·	·	-9.5%
COCCCN1C(=O)C(=O)/C(=C(/O)c2ccc(OC(C)C)cc2)C1c1ccc(O)c(OC)c1 (configuration not stated)	-5.8%	56.2µM*	-1.6	-0.7%	14.5%	-5.1%
C/C(=N/NC(=O)c1ccncc1)c1cc2ccc(O)cc2oc1=O	11.9µM*	-4.3%[59 µM]	1.5	-11.2%	12.7%	3.0%
CCOc1cc(/C=C2/C(=N)N3C(=NC2=O)SN=C3S(C)(=O)=O)ccc1OS(=O)(=O)c1ccccc1	15µM*	·	-1.4	-4.1%	-5.2%	25.1µM*
O=C(CN1CCN(CC(=O)c2ccc(F)cc2)CC1)Nc1ccccc1Cl	-21.4%	7.08µM*	6.6	-2.2%	-15.6%	-12.1%
Cc1cc(C)n(Cc2ccc(C(=O)O)o2)n1	-11.7%	-8.7%[2.33 µM]	-4.8	0.6%	5.9%	-16.0%
COc1cccc(-c2nc(N3CCCCC3C)c3ccccc3n2)c1O (configuration not stated)	2.1%	44.7µM*	-0.8	-0.8%	-17.7%	9.7%
CCOC(=O)CNC(=O)c1cc2c(=O)oc3ccccc3c2s1	·	14.6%[59 µM]	·	·	·	0.1%
Cc1cc(Oc2c(C(F)(F)F)oc3c(CN4CCC(C)CC4)c(O)ccc3c2=O)cc(C)c1Cl	·	0.9%[59 µM]	·	·	·	-3.3%
COc1ccc(NC(=O)C(Cc2ccccc2)NS(=O)(=O)c2ccc3c(c2)CCN3C(C)=O)cc1 (configuration not stated)	·	?	·	·	·	-15.9%
Cc1ccccc1/C=C1\SC(=S)N(/N=C/c2cc([N+](=O)[O-])ccc2O)C1=O	?	44.7µM*	-13.4	0.6%	-13.6%	-16.4%
Cc1ccc(Nc2nc(-c3ccc(F)cc3)cs2)nc1	2.5%	-2.2%[59 µM]	-2.2	-1.4%	11.0%	-6.7%
COc1ccc(O)c(/C=N/NC(=O)c2c(C)nnn2-c2nonc2N)c1	-13.7%	79.4µM*	-4.8	0.8%	-16.8%	-10.7%
Clc1ccc(Sc2ccccn2)cc1	-8.1%	·	0.4	-2.6%	-3.7%	3.3%
COc1cc(C2C(C(=O)c3cccs3)=C(O)C(=O)N2c2cc(C)on2)ccc1O (configuration not stated)	-11.5%	50.1µM*	-0.3	0.0%	-11.4%	-10.6%
O=C(Nc1ncn[nH]1)c1cccc(S(=O)(=O)N2CCOCC2)c1	-11.4%	15.8µM*	0.9	0.9%	-28.8%	0.1%
O=C(Cn1cnc2c(oc3ccccc32)c1=O)Nc1ccc(F)cc1F	·	-49.4%[59 µM]	·	·	·	3.4%
COc1ccc(N2CC(NC(=O)/C=C\c3ccc4c(c3)OCO4)CC2=O)cc1 (configuration not stated)	·	10.6%[59 µM]	·	·	·	17.3%
COc1ccc([N+](=O)[O-])cc1N(CC(=O)N1CCN(Cc2ccccc2)CC1)S(C)(=O)=O	11.9µM*	23.8%	-0.9	1.9%	9.8%	50.1µM*
CCCCc1nc2c(c3c1C[C@H](C)OC3)CN(S(=O)(=O)c1c(C)noc1C)CC2	·	·	·	·	4.2%	·
CSc1ccc(CNCc2ccc3c(c2)OCO3)cc1	-10.1%	22.4µM*	-0.6	-1.8%	-27.7%	-12.2%
COc1cccc(NC(=O)CN(C)C(=O)c2c(C)noc2C)c1	3.0%	-5.0%[12.7 µM]	-1.7	-11.3%	·	-8.3%
O=C(COc1ccccc1)NC(NC(=S)Nc1ccccc1C(=O)O)C(Cl)(Cl)Cl (configuration not stated)	26.7µM*	?	-1.7	1.4%	-14.8%	?
O=C1CSC(c2cccs2)N1c1ccccc1 (configuration not stated)	-4.5%	-1.9%[59 µM]	0.2	-0.4%	16.3%	8.8%
CC(C)[C@@H](CC(=O)N[C@@H]1CCNC[C@H]1C(=O)N[C@H](CC(=O)N[C@@H](CCC(=O)O)CC(=O)O)Cc1ccccc1)NC(=O)C[C@H](Cc1c[nH]c2ccccc12)NC(=O)[C@@H]1CCCC[C@H]1N	·	·	·	·	-16.5%	8.0%

High-throughput results (PubChem BioAssay)
